# Source: PubChem (several laboratories)
# CYP2C19 inhib = blockers of cytochrome P450 2C19 activity – biochemical, luminescence, ADME assay, primary screen | P33261 | CYP2C19 Supersomes, luciferin-H EGE luminescence, 30 min | inhibition, % at 5 µM | 96,000 compounds, 21% hits | AID 778, 2007;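 active = CYP2C19 inhibition above a set limit at 5 µM in the primary screen, cut at about 50% in these data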;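 note: plate controls were negative control wells for no effect and 2.5 mM tranylcypromine positive control for full effect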
# CYP2C9 inhib = blockers of cytochrome P450 2C9 activity – biochemical, luminescence, ADME assay, primary screen. P11712. CYP2C9 Supersomes, luciferin-H conversion. inhibition, % at 5 µM. 96,000 compounds, 20% hits;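 active = blocking of liver enzyme CYP2C9 beyond about 50% at 5 µM, limit read from the data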
# Target sequence (P11712 whole entry, looked up): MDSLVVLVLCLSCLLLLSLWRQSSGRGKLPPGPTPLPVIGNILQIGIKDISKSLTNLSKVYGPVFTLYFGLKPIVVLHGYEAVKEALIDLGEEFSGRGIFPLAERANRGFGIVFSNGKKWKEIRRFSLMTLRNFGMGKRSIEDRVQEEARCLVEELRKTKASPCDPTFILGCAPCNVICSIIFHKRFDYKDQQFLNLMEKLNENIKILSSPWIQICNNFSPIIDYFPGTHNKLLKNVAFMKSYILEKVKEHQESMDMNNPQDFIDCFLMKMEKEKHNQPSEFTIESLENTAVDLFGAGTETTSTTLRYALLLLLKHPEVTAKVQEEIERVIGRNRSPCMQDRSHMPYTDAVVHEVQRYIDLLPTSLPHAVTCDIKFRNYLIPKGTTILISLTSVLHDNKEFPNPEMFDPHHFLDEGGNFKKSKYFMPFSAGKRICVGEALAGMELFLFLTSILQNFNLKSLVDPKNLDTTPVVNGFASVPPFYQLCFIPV
# Cav3 T inh = Cav3.2 calcium influx blockers – cell-based, Fluo-4 calcium fluorescence, FDSS, MLSMR library, primary screen | B-score at 10 µM | Cav3.2-expressing cells; hits give low values | Voltage-dependent T-type calcium channel subunit alpha-1H (Homo sapiens), O95180 | 100,000 compounds, 4% hits;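 active = single-dose well whose peak fluorescence ratio is a statistical outlier from its plate by either plate-standardised score or position-corrected B-score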
# CYP2C19 activ = human CYP2C19 activators, primary screen, biochemical, luminescence | Cytochrome P450 2C19 (Homo sapiens), P33261 | recombinant CYP2C19, luciferin-H EGE luminescence; hits give high values; 0 = fully inhibited enzyme, 1 = untreated enzyme | activation factor at 5 µM | 96,000 tested, under 10 active | AID 1025, 2008;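 active = activation factor of at least 2 at 5 µM in the primary screen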;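 note: 0 = wells with 2.5 mM tranylcypromine and 1 = vehicle-only wells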
# CYP2C9 activ = human CYP2C9 activators, primary screen, biochemical, luminescence; recombinant CYP2C9, luciferin-H conversion; hits give high values; factor 1 = untreated enzyme, 0 = blocked; 96,000 compounds, 1.4% hits; Cytochrome P450 2C9 (Homo sapiens), P11712; activation factor at 5 µM; AID 1024, 2008;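 active = activation factor of 2 or more for CYP2C9 at a 5 µM dose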;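 note: 0 = sulfaphenazole-blocked wells and 1 = vehicle-only wells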
# * marks the source's active call; other numbers are inactive results; · = not tested or not shown. The list is not random: actives were taken first. Their share in the collection is about 27%.
SMILES,CYP2C19 inhib,CYP2C9 inhib,Cav3 T inh,CYP2C19 activ,CYP2C9 activ
COc1cccc(Oc2c(C)oc3cc(OC(=O)N(C)C)ccc3c2=O)c1,85*,42,-1.2,0.2,0.6
O=C(Nc1ccc(Cl)cc1)O/N=C(\c1ccccc1)c1ccccn1,18,57*,-0.55,0.8,0.4
CCN(CC)CCCN=C(C)c1c(O)n(C2CCCCC2)c(=O)[nH]c1=O,50,15,-1.3,0.5,0.9
COC(=O)C1=C(c2cc3ccccc3o2)C[C@@H]2CC[C@H]1N2C(=O)NC(C)C,·,·,-0.82,·,·
O=C(C1CCC(=O)N1Cc1ccc(F)cc1)N1CCC2(CC1)OCCO2 (centres undefined),27,19,0.57,0.7,0.8
C[N+]12CCC(CC1)C(C(O)(c1ccccc1)c1cccs1)C2 (centres undefined),-6,-4,0.11,1.1,1
O=C(CN1C(=O)CN=C(c2ccccc2)c2ccccc21)NCc1ccco1,12,-7,0.3,0.9,1.1
Cc1oc2ccc(OC(=O)N(C)C)cc2c1C(=O)OC(C)C,78*,65*,0.12,0.2,0.4
O=C(C1CC(c2ccc(Cl)c(Cl)c2)=NO1)N1CCC2(CC1)OCCO2 (centres undefined),96*,-84,0.47,0,1.8
Cc1c2cnn(CC(=O)N3CCC4(CC3)OCCO4)c(=O)c2c(C)n1Cc1ccccc1,18,28,0.27,0.8,0.7
Cc1ccc(N2C(=O)NC(=O)/C(=C/c3ccc(OC(=O)c4cccs4)cc3)C2=O)cc1,54*,-2,-0.045,0.5,1
CCOC(=O)C1CCN(/C=C2/C(=O)NC(=O)N(Cc3ccco3)C2=O)CC1,-8,-6,-0.06,1.1,1.1
O=C(c1sc2ccccc2c1Cl)N1CCC2(CC1)OCCO2,82*,-79,-3.3,0.2,1.8
CC(C)N(CC(O)c1cccc([N+](=O)[O-])c1)C(C)C (centres undefined),4,-5,0.14,1,1
Cc1nn(Cc2ccccc2Cl)c(Cl)c1C(=O)OCC(=O)NCc1ccco1,-4,-5,-0.58,1,1
C=CCn1c(O)c(C(C)=Nc2ccc(NC(C)=O)cc2)c(=O)[nH]c1=O,-15,-4,0.25,1.2,1
O=C(Cn1cc(C(=O)c2ccccc2)c2ccccc21)NCc1ccco1,82*,82*,-3.2,0.2,0.2
Cc1ccc(-c2nc(CS(=O)CC(=O)N3CCC4(CC3)OCCO4)c(C)o2)cc1 (centres undefined),20,40,0.93,0.8,0.6
COc1ccc(C2NCc3ccc4c(c3-n3cccc32)OCO4)cc1O (centres undefined),68*,-6,-2.5,0.3,1.1
CN(C)CCN=Cc1c(O)n(CCC2=CCCCC2)c(=O)[nH]c1=O,28,16,1,0.7,0.8
CC(=O)C1(c2ccccc2)CCNCC1,1,5,0.14,1,0.9
CCCC(=O)OCC[N+](C)(C)C,·,·,1,·,·
Cc1cc(NC(=O)COC(=O)c2c(C)nn(Cc3ccccc3)c2C)no1,30,65*,0.066,0.7,0.3
Cc1ccc2nc3c(cc2c1)CC1(C(=O)N(C)C(=O)N(C)C1=O)C1CCCCN31 (centres undefined),64*,50*,0.11,0.4,0.5
COc1ccc(CCC(=O)N2CCC3(CC2)OCCO3)cc1,75*,6,-0.15,0.2,0.9
SMILES,CYP2C19 inhib,CYP2C9 inhib,Cav3 T inh,CYP2C19 activ,CYP2C9 activ
CCN1CCN(C(=O)COc2cc(=O)n(CC)c3ccccc23)CC1,4,-43,0.21,1,1.4
CN1CCN(c2ccc([N+](=O)[O-])c(N/N=C3\CN4CCC3CC4)c2)CC1,-16,-16,0.87,1.2,1.2
CN1C[C@H](CNC(=O)OCc2ccccc2)C[C@@H]2c3cccc4c3c(cn4C)C[C@H]21,·,·,-4.4*,·,·
CCOC(=O)C(O)(c1cn(C)c2ccccc12)C(F)(F)F (centres undefined),9,-164,0.93,0.9,2.6*
Cc1nn(Cc2ccccc2)c(C)c1C(=O)OCC(=O)NCc1ccco1,60*,70*,-0.1,0.4,0.3
CC(=NCc1cccnc1)c1c(O)n(C2CCCCC2)c(=O)[nH]c1=O,99*,51*,0.72,0,0.5
O=c1cccc2n1CC1CC2CN(c2ncnc3c2cnn3-c2ccc(Cl)cc2)C1 (centres undefined),-15,12,0.72,1.1,0.9
c1cc2n(c1)-c1c(ccc3c1OCO3)CNC2c1ccc2c(c1)OCO2 (centres undefined),99*,77*,-1.6,0,0.2
O=C1NC(=O)C(Cc2cccs2)C(=O)N1,-24,-18,-1.3,1.2,1.2
CCCCOC(=O)C1=C(N)OC2=C(C(=O)CC(C)(C)C2)[C@]12C(=O)N(C)c1ccccc12,12,2,0.54,0.9,1
CC(=O)c1cccc(OCC(O)CN2CC=C(c3ccccc3)CC2)c1 (centres undefined),55*,51*,0.19,0.4,0.5
CCCCCCCC(=O)NC(Oc1ccccc1[N+](=O)[O-])C(Cl)(Cl)Cl (centres undefined),26,28,-6.9*,0.7,0.7
CCCCCCN=C(C)c1c(O)n(Cc2ccccc2)c(=O)[nH]c1=O,-11,20,-1.2,1.1,0.8
O=P(O)(O)Cc1ccccc1OP(=O)(c1ccccc1)c1ccccc1,0,11,·,1,0.9
CCn1c(=O)cc(OCC(=O)N2CCN(Cc3ccc4c(c3)OCO4)CC2)c2ccccc21,23,16,0.61,0.8,0.8
O=[P+](Cc1ccccc1)Cc1ccccc1,42,5,-0.56,0.6,1
COc1ccc(N2C(=O)CC(=O)NC2=O)cc1,6,11,·,0.9,0.9
Cc1cc(S(=O)(=O)NCC(C)C)ccc1OCC(=O)N1CCN(Cc2ccccc2)CC1,50*,66*,-0.33,0.5,0.3
Nc1ccc(S(=O)(=O)N2CCCCC2c2cccnc2)cc1 (centres undefined),31,0,0.4,0.7,1
CC12CCCCC1N(O)CN2O (centres undefined),-12,-15,0.78,1.1,1.1
CCOC(=O)C(O)(c1ccc(NC(=O)NC2CCCCC2)cc1)C(F)(F)F (centres undefined),80*,59*,-1.9,0.2,0.4
CCC(=NCc1ccco1)c1c(O)n(C2CCCCC2)c(=O)[nH]c1=O,96*,51*,-6.8*,0,0.5
CNC(C(=O)c1ccccc1)C(OC(C)C)c1ccc(Cl)cc1 (centres undefined),63*,37,-0.19,0.4,0.6
O=C(C1CC(c2ccc(F)cc2)=NO1)N1CCC2(CC1)OCCO2 (centres undefined),94*,-8,0.9,0.1,1.1
CC(Cc1ccccc1Sc1ccc(O)cc1)N(C)C (centres undefined),24,-14,-0.39,0.8,1.1
CCOc1cc(C=C2C(=O)NC(=O)NC2=O)ccc1OS(=O)(=O)c1ccccc1,54*,5,-1.3,0.5,1
